Laboratory results taken from PubChem BioAssay (Tox21).
Results filed as inconclusive are left out. Calls of active or inactive are those of the source. Calls follow the shape of the dose curve; as a rule, active = well fitted cell-killing curve with a large enough effect in the repeat runs; inconclusive = weak or mixed curves; inactive = flat fitted curve, though single readings scatter.

assay: qHTS assay to identify small molecule antagonists of the estrogen related receptor (ERR) signaling pathway from Tox21 library - cell viability counter screen (AID 1224834); details: ERR reporter cells viability, CellTiter-Fluor, 17.5 h; series mostly up to 92.4 µM; viability change, negative = cytotoxic: at the top concentration; also: nearly all actives have a fitted effect of over 30% in size
Summary of the method: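 CellTiter-Fluor fluorescence, read after 30 min at 37 C, measures viability of ERR cells. Cells plated at 2,000/well and incubated 6 h before pin-tool compound addition, then exposed 17.5 hours at 37 C.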
% is scaled to controls: 0 for no effect and ±100 for the full control effect; potency is read from the fitted curve at half-maximal effect.

SMILES	viability change, negative = cytotoxic	Potency
O=C(NS(=O)(=O)/C=C/c1ccccc1)c1ccc(F)cc1Cl	1.37% (inactive)	
O=C(c1ccccc1)c1ccc(O)cc1		69.4 µM (active)
CC(C(=O)O)c1ccc(C(=O)c2cccs2)cc1 (stereo not drawn)	8.68% [at 42.5 µM] (inactive)	
O=C1c2ccccc2C(=O)c2c(O)ccc(O)c21	-7.19% (inactive)	
CC(C)N(C)C	2.27% (inactive)	
C=CC(=O)O	3.87% [at 42.5 µM] (inactive)	
CCC(Cl)CC(Cl)C(Cl)C(Cl)C(Cl)C(C)Cl (stereo not drawn)	-2.15% [at 19 µM] (inactive)	
CCN(CC)CCOC(=O)C(c1ccccc1)c1ccccc1	5.19% [at 42.5 µM] (inactive)	
